# Source: PubChem BioAssay (NCATS)
# Unmarked numbers belong to inactive results. Results filed as inconclusive are left out. A call without a number means that no potency is given here. Calls of active or inactive are those of the source. Unless noted, the call rests on the fitted dose curve; in most records, active means well fitted curve in the direction sought with a large enough effect; inconclusive means small, poorly fitted or top-dose-only effect, or another doubt; inactive means no such curve, though single readings can be large; an effect the other way counts as inactive or inconclusive. Where a SMILES comes first, the peptide text is derived from it.
# Assays:
# [1] = P-glycoprotein substrates identified in KB-8-5-11 adenocarcinoma cell line, qHTS therapeutic library screen (AID 1346987); further: nearly all actives have a fitted effect of over 65% in size; on activity change, negative = cytotoxicity: series mostly up to about 44 µM
# In short: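 Luminescence from CellTiter-Glo, read 5 min after addition, quantified survival of KB-8-5-11 (P-gp-overexpressing) cells exposed to compounds for 72 h. AC50 was derived from concentration-response curves.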
# [2] = P-glycoprotein substrates identified in KB-3-1 adenocarcinoma cell line, qHTS therapeutic library screen (AID 1346986); further: nearly all actives have a fitted effect of over 60% in size
# In short: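 72 h cell-killing screen, 500 cells/well, CellTiter-Glo luminescence. Paired lines KB-3-1/KB-8-5-11; P-gp dependence checked by tariquidar co-treatment and HEK-293 MDR-19 versus empty-vector cells.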
# [3] = biological target: Peroxisome proliferator-activated receptor alpha (Homo sapiens) (UniProt Q07869); experiment: qHTS assay for small molecule agonists of the peroxisome proliferator-activated receptor alpha (PPARalpha) signaling pathway (AID 651778); conditions: PathHunter PPARalpha complementation, chemiluminescence, 6 h; active compounds read high
# In short: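 Cells plated at 2,000/well and held overnight at 37 C, 5% CO2, then compound added by pin tool for 6 hr; after PathHunter detection reagent and 60 min at room temperature, chemiluminescence from enzyme complementation was read.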
# [4] = biological target: Nuclear receptor ROR-gamma (Homo sapiens) (UniProt P51449); experiment: qHTS assay for small molecule antagonists of the retinoid-related orphan receptor gamma (ROR-gamma) signaling pathway (AID 651802);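 further: CHO cells with doxycycline-induced ROR-gamma expression; series mostly up to about 92 µM; nearly all actives have a fitted effect of over 60% in size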
# In short: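 Steps: cells dispensed; compound or DMSO transferred by pin tool; doxycycline added to induce the ROR response element-driven luciferase; plates held 16hr at 37C; ONE-Glo added and luminescence measured.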
# [5] = qHTS assay for small molecule agonists of the antioxidant response element (ARE) signaling pathway measured by Nrf2-dependant transcriptional activity (AID 720636; active means well fitted curve in the direction sought with a large enough effect in the repeat runs; an effect the other way counts as inactive or inconclusive)
# In short: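 Quantitative HTS format in HepG2 cells stably expressing an ARE-luciferase reporter; 16 hr compound treatment at 37 C, luciferase signal detected with ONE-Glo.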
# [6] = qHTS assay for small molecule antagonists of the retinoid-related orphan receptor gamma (ROR-gamma) signaling pathway - cell viability counter screen (AID 720652; active means well fitted curve in the direction sought with a large enough effect in the repeat runs; an effect the other way counts as inactive or inconclusive;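 further: CHO reporter cells with doxycycline-induced ROR-gamma expression; series mostly up to about 92 µM; compound exposure lasted 16 hr before ATP read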)
# In short: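 Steps: seed CHO cells bearing TET-inducible ROR and ROR response element-luciferase; rest 5 hr at 37 C; add compound, then doxycycline; incubate 16 hr; add CellTiter-Glo and read luminescence as ATP-based viability.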
# [7] = qHTS assay for small molecule agonists of the antioxidant response element (ARE) signaling pathway measured by Nrf2-dependant transcriptional activity - cell viability counter screen (AID 720653; active means well fitted curve in the direction sought with a large enough effect in the repeat runs; an effect the other way counts as inactive or inconclusive); conditions: ARE-bla HepG2 viability, CellTiter-Glo ATP luminescence, 16 h; active compounds read low
# In short: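 ARE-bla HepG2 cells (2,000/well) rested 5 hrs at 37C/5% CO2, then exposed to compounds in DMSO for 16 hrs. Viability was read in the same wells as intracellular ATP by luminescence, 30 min at room temperature after reagent addition.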
# [8] = qHTS assay for cell viability of HEK293 cells (AID 743288); conditions: ATP luminescence (CellTiter-Glo), 18 h, active compounds read low; further: nearly all actives have a fitted effect of over 50% in size
# Excerpt: National Center for Advancing Translational Sciences [NCATS]
# NIH Chemical Genomics Center [NCGC]
# U.S. Environmental Protection Agency [EPA]
# National Institutes of Environmental Health Sciences [NIEHS]
# National Toxicology Program [NTP]
# U.S. Food and Drug Administration [FDA]
# The CellTiter-Glo Luminescent Cell Viability Assay (Promega, Madison, WI) is a homogeneous method to determine the number of viable cells in culture based on quantitation of the ATP present, which signals the presence of metabolically active cells. This cell viability assay was used to screen environmental chemicals in the Hek293 cell line.
# Tox21 Assay Protocol Summary:
# Cell viability after compound treatment was measured using a luciferase-coupled ATP quantitation assay (CellTiter-Glo viability assay, Promega, Madison, WI) in parental HEK293 cells. Total intracellular ATP content corresponds to the number of metabolically competent cells after compound treatment. The cells were dispensed at 2,000 cells/5 uL/well in 1,536-well white/solid bottom assay plates using a Flying Reagent Dispenser (Aurora Discovery, San Diego, CA). The cells were incubated a minimum of 5 h at 37 C, followed by the addition of 23 nL of compounds dissolved in DMSO, positive controls or DMSO only using a pintool work station (Kalypsys, San Diego, CA). The assay plates were incubated for 18 h at 37 C, followed by the addition of 5 uL/well of CellTiter-Glo reagent. After 30 min incubation at room temperature, the luminescence intensity of the plates was measured using a ViewLux plate reader (PerkinElmer, Shelton, CT).
# [9] = qHTS assay for cell viability of the p53RE-bla HCT-116 cell line (AID 743292); further: nearly all actives have a fitted effect of over 55% in size
# In short: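 Viability of compound-treated p53RE-bla HCT-116 cells is taken from ATP-dependent luciferase luminescence. Treatment lasts 16 h at 37 C after a 5 h settling period; detection follows 30 min at room temperature.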
# [10] = system: Zika virus NS2B-NS3 protease (linked construct); experiment: Confirmatory screen NINDS AMC qHTS for Zika virus inhibitors (AID 1347152); further: potency means the concentration at half of the fitted maximal effect; nearly all actives have a fitted effect of over 70% in size
# In short: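 Concentration-response confirmation used the NINDS linked protease (NS2B hydrophilic domain joined to NS3 protease domain), 1 nM, with a 15-min compound preincubation. Substrate, Nle-KRR-AMC at 10 microM, was read by UV fluorescence before and after 15 min.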
# Sequence of Peroxisome proliferator-activated receptor alpha (Homo sapiens) (Q07869 whole entry, looked up): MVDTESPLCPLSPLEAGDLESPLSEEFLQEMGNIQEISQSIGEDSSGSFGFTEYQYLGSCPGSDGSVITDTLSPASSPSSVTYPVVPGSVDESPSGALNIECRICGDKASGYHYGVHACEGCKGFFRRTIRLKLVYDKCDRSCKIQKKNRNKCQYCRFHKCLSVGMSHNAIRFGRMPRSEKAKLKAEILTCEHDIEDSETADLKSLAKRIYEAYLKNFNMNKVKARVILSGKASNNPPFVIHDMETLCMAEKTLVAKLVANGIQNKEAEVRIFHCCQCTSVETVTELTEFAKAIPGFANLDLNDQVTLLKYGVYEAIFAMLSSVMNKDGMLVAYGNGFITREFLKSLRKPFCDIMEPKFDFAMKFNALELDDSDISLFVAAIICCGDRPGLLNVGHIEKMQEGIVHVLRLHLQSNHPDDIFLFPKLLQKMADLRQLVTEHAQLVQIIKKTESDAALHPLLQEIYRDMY
# Sequence of Nuclear receptor ROR-gamma (Homo sapiens) (P51449 whole entry, looked up): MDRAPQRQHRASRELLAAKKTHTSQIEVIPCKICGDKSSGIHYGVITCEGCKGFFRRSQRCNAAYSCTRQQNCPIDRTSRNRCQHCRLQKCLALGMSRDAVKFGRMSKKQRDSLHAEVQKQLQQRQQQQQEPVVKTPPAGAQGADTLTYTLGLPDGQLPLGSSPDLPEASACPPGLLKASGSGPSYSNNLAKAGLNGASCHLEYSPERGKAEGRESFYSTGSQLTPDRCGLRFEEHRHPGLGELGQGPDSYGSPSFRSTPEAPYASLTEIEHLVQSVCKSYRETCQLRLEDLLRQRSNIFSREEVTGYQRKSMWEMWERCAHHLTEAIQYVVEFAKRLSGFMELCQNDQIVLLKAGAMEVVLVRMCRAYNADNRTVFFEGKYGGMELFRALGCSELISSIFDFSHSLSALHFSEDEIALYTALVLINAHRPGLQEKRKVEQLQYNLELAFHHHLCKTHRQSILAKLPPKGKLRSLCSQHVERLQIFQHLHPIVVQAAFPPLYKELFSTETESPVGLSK
structure (smiles),measurement,setting,value
COc1ccc(C(=O)NCc2cc(C(C)C)no2)cc1OC1CCN(C)CC1,Potency,[1],inactive
COC1CC(O[C@H]2CC[C@@]3(C)C(=CC[C@]4(O)C3[C@H](O)[C@@H](O)[C@]3(C)[C@@H]([C@H](C)O)CC[C@@]34O)C2)OC(C)C1OC1CC(OC)C(OC2CC(OC)C(OC3OC(C)C(OC4OC(CO)C(O)C(O)C4O)C(OC)C3O)C(C)O2)C(C)O1 (some centres not stated),"activity change, negative = cytotoxicity",[1],0.732% [at 9.29 µM]
CC1=CC(=O)CC(C)(C)C1CO[C@@H]1O[C@H](CO)[C@@H](O)[C@H](O)[C@H]1O (some centres not stated),Potency,[1],inactive
COc1cc(C(=O)OC[C@H]2O[C@@H](OC(C)(C)C(=O)O)[C@H](O)[C@@H](O)[C@@H]2O)cc(OC)c1O,Potency,[2],inactive
same,Potency,[1],inactive
CC(C)=CCC/C(C)=C/CO[C@@H]1O[C@H](CO[C@@H]2O[C@@H](CO)[C@H](O)[C@H]2O)[C@@H](O)[C@H](O)[C@H]1O,Potency,[2],inactive
same,Potency,[1],inactive
CN(C)CC(c1ccc(O)cc1)C1(O)CCCCC1 (configuration not stated),Potency,[2],inactive
same,Potency,[1],inactive
CC(=O)OCC(Cc1ccccc1)NC(=O)C(Cc1ccccc1)NC(=O)c1ccccc1 (configuration not stated),Potency,[1],inactive
O=C(NCCN1CCCC1)c1cc(-c2ccc(CN3CCOCC3)cc2)nc2ccc(F)cc12,Potency,[2],inactive
same,Potency,[1],inactive
CC1=COC(OC2OC(CO)C(O)C(O)C2O)C2C(CO)CC(OC(=O)/C=C/c3ccc(O)cc3)C12 (configuration not stated),Potency,[2],inactive
same,Potency,[1],inactive
C[C@]12CCC[C@](C)(C(=O)O)C1[C@@H](O)[C@@H](O)C13CC(CCC12)C(CO)(O[C@@H]1O[C@H](CO)[C@@H](O)[C@H](O)[C@H]1O)C3 (some centres not stated),Potency,[1],inactive
C=C(C)C(O)COc1ccc(CC(=O)O)cc1 (configuration not stated),Potency,[2],inactive
same,Potency,[1],inactive
COC(=O)C1(C)CCCC2(C)c3ccc(C(C)C)cc3C(O)C(O)C12 (configuration not stated),Potency,[2],inactive
same,Potency,[1],inactive
COc1ccc(C2COc3cc(O)ccc3C2)c(O)c1OC (configuration not stated),Potency,[1],inactive
OC[C@H]1O[C@@H](Oc2cc(O)cc(-c3cc4ccc(O[C@@H]5O[C@H](CO)[C@@H](O)[C@H](O)[C@H]5O)cc4o3)c2)[C@H](O)[C@@H](O)[C@@H]1O,Potency,[1],inactive
O=C(O)C[C@H]1CCC(=O)[C@@H]1C/C=C\CCO,Potency,[1],inactive
COc1ccc(CCC(=O)c2c(O)cc(O[C@@H]3O[C@H](CO)[C@@H](O)[C@H](O)[C@H]3O[C@@H]3O[C@@H](C)[C@H](O)[C@@H](O)[C@H]3O)cc2O)cc1O,max response,[3],0.724%
same,outcome,[4],inactive
same,outcome,[5],inactive
same,outcome,[6],inactive
same,max response,[7],-0.966%
same,max response,[8],-4.69%
same,outcome,[9],inactive
same,Potency,[2],inactive
same,Potency,[1],inactive
C=C1CC[C@H]2[C@@](C)(CCC(O)[C@@]2(C)CO)[C@@H]1/C=C/C(=C\C(=O)O)C(=O)O (some centres not stated),Potency,[2],inactive
same,Potency,[1],inactive
CC(C)C1C(OC(=O)/C=C/c2ccccc2)CC2(C)OC2CCC2(C)OC2C1O (configuration not stated),Potency,[1],inactive
CC(C)C1NC(=O)CNC(=O)C2CCCN2C(=O)C(Cc2c[nH]c3ccccc23)NC(=O)CNC(=O)C(Cc2ccc(O)cc2)NC(=O)CNC1=O (configuration not stated) (cyclo(GVGYGWP); configuration not given here),Potency,[2],inactive
same,Potency,[1],inactive
CC(=O)O[C@@H]1[C@H](OC(C)=O)C[C@@]2(C)C(CC[C@@H](C)[C@]23Cc2c(O)cc4c(c2O3)CN([C@@H](CCC(=O)O)C(=O)O)C4=O)C1(C)C (some centres not stated),Potency,[1],inactive
CC(=O)O[C@@H]1[C@@H](O)[C@H](C)O[C@@H](O[C@H]2[C@@H]3C=CO[C@@H](O[C@@H]4O[C@H](CO)[C@@H](O)[C@H](O)[C@H]4OC(C)=O)[C@@H]3[C@@]3(CO)O[C@@H]23)[C@@H]1OC(=O)/C=C/c1ccc(O)cc1,Potency,[2],inactive
same,Potency,[1],inactive
CC(=O)OCC1OC(O[C@H]2CC[C@@]3(C)C(CC[C@]4(C)C3CC=C3[C@@H]5CC(C)(C)CC[C@]5(C(=O)O)CC[C@]34C)[C@]2(C)CO)C(O)C(O)C1OC1OC(C)C(O)C(OC2OCC(O)C(O)C2O)C1O (some centres not stated),outcome,[2],inactive [at 9.29 µM]
same,outcome,[1],inactive [at 9.29 µM]
CCc1nnc(NS(=O)(=O)c2ccc(NC(=S)NC(=O)/C=C/c3ccc(F)cc3)cc2)s1,Potency,[2],inactive
same,Potency,[10],19.7 µM (active)
CC1=C2CC3C(CCC3(C)O)C(C)(O)CC2OC1=O (configuration not stated),Potency,[1],inactive
CC1(C)C[C@H]2C=C(C=O)[C@]3(C(=O)O)C[C@]3(C)[C@H]2C1,Potency,[1],inactive
C/C(=C\C(=O)C[C@@]12C(=O)O[C@]3(C)CC[C@H]1C[C@H]23)C(N)=O,Potency,[2],inactive
same,Potency,[1],inactive
CC1(C)CC=C(c2cnc3ccccc3c2)c2cc(C(=O)Nc3ccc(C(=O)O)cc3)ccc21,Potency,[2],inactive
same,Potency,[1],inactive
same,Potency,[10],17.5 µM (active)
C=CC(C)(O)CC/C=C(\C)C(=O)O[C@@H]1[C@@H](O)[C@H](OC(C)(C=C)CC/C=C(\C)C(=O)O[C@@H]2O[C@H](CO)[C@@H](O)[C@H](O)[C@H]2O)O[C@H](CO)[C@H]1OC(=O)/C(C)=C/CCC(C)(O)C=C (some centres not stated),outcome,[2],inactive [at 9.29 µM]
same,"activity change, negative = cytotoxicity",[1],2.84% [at 9.29 µM]
